In PubChem BioAssay AID774 (SRMLSC, 2007):
Hit rate of the full screen: of about 65,000 compounds, about 15 (0.02%) were called active.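 How the source made its calls: active means single-dose screening hits from any of four coupled enzyme assays that gave an IC50 when retested across doses; inconclusive means no clear call, values can overlap the other calls; inactive means the rest.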 The list is a sample of the results.

Assay: NADH-endpoint coupling enzyme inhibition profiling – biochemical, MLSMR library, artefact control, profiling panel (AID 774);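 further: the DPM-DC format reads NADH fluorescence rather than 340 nm absorbance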
Settings: coupled PK/LDH NADH assays, four targets; at 10 µM; stronger effect = higher value

inhibition, inactive:
Cc1nc(NCc2ccccc2)c(C(N)=O)c2c1COC(C)(C)C2 11%
CCN(CC)CCNC(=O)C1c2ccccc2C(=O)N(C)C1c1cn(C)c2ccccc12 (centres undefined) 6%
CCOc1cc(C(=O)N2CCc3cc(OC)c(OC)cc3C2)ccc1OC(F)F 7%
Cc1cc(N2CCCC2)n2nc(C)c(-c3ccccc3)c2n1 8%
CSCCC(NC(N)=O)C(=O)N(C)CC(=O)Nc1ccc(C)cc1 (centres undefined) 8%
CC(NCCO)C(=O)C12CC3CC(CC(C3)C1)C2 (centres undefined) 4%
O=P(O)(CP(=O)(c1ccccc1)c1ccccc1)c1ccccc1 6%
COC(=O)c1cc(NC(=O)CN2CCC(C(N)=O)(N3CCCCC3)CC2)cc(C(=O)OC)c1 4%
ON=C1/C(=N\O)CC2(C/C1=N/O)OCCO2 2%
CCc1ccccc1NC(=O)CSc1nnc([C@@H](NC(=O)OC(C)(C)C)C(C)CC)o1 (some centres undefined) 5%
COc1ccc(-n2ncc3c(N4CCc5ccccc54)ncnc32)cc1 6%
CCOc1ccc(S(=O)(=O)N(CC(=O)O)c2ccccc2)cc1 1%
CCOc1cccc(NC(=O)CC#N)c1 6%
COC(=O)c1sccc1NC(=O)c1csc2c1CCCC2 5%
CCOC(=O)CNC(=O)CSc1nnc(COc2ccc(Cl)cc2)n1CC 8%
N#Cc1ccc(OCCN2C(=O)NC3(CCSC3)C2=O)cc1 (centres undefined) 14%
CS(=O)(=O)N(Cc1nc2sc3c(c2c(=O)[nH]1)CCCC3)C1CCCCC1 3%
CCn1nc(NC(=O)c2ccco2)c2cc3ccc(C)cc3nc21 9%
N#CC(C(=O)c1ccc(S(=O)(=O)N2CCCCCC2)cc1)c1nc2ccccc2[nH]1 (centres undefined) 8%
CC(=O)N(Cc1cccs1)C1CCOC(C)(C)C1 (centres undefined) 5%
CCn1c(NCCc2ccc(OC)c(OC)c2)nc2c1c(=O)n(C)c(=O)n2C 7%
Nc1nc(SCCOc2ccccc2)n[nH]1 1%
N#C/C=C\Oc1ccc(Cl)cc1N 7%
Cc1nnc(NC(=O)CSc2nccn2-c2cccc(C)c2C)s1 5%
O=C(NCc1ccco1)c1cc2sccc2n1Cc1ccc(F)cc1 5%
CCOc1ccc(-c2cn(S(=O)(=O)c3cccc4nsnc34)nc2N)cc1 5%
O=C(CCn1c(=O)[nH]c2ccccc2c1=O)NCCCN1CCN(c2cccc(Cl)c2)CC1 1%
CC1=CC(C)(C)N(C(=O)CSc2nccn2C)c2cc(C)ccc21 0%
O=C(O)CCSc1nnc(-c2ccccc2)n1-c1ccccc1 4%
CSc1nnc(CNC(=O)c2ccccc2)n1-c1ccc(F)cc1 0%
CC(NC(=O)Nc1ccccc1)c1ccccc1 (centres undefined) 10%
CC(=O)c1cc(C#N)c(SCC(=O)C(C)(C)C)nc1C 1%
COc1cccc(NC(=O)Nc2nnc(N3CCCCC3C)s2)c1 (centres undefined) 7%
CCCn1cc(SCC(N)=O)c2ccccc21 1%
COc1ccc(S(=O)(=O)N2CCC(C(=O)N3CCc4ccccc4C3)CC2)cc1OC 2%
CCOC(=O)N1CCC(O)(c2cc(C)c(C)cc2C)CC1 3%
O=C(CNS(=O)(=O)c1ccc(Br)s1)NCc1ccc2c(c1)OCO2 5%
CC(C)[C@H](NC(=O)Nc1ccc(S(N)(=O)=O)cc1)C(=O)O 2%
C/C(N)=C(\C#N)C(=O)NCCc1ccccn1 5%
O=C(Cn1c(=O)sc2ccccc21)Nc1nc2c(s1)CCCC2 5%
c1ccc2c(c1)OCC(c1nn3cnnc3s1)O2 (centres undefined) 3%
COc1cccc(-c2cc3nc4c(c(N5CCC6(CC5)OCCO6)n3n2)CCCC4)c1 4%
C=CCc1cccc2cc(C(=O)N3CCN(C(=O)OCC)CC3)c(=O)oc12 4%
CCOC(=O)CC1C(=O)NCCN1C(=O)COc1ccc(Br)cc1C (centres undefined) 4%
Cc1nn(-c2ccccc2)c2[nH]c(C(F)(F)F)cc(=O)c12 3%
O=[n+]1c2c(n([O-])c3cc(Br)ccc31)CCC2 5%
CC(C)CCNc1nc(N2CCCC2)c2c(c1C#N)CCN(C)C2 7%
COc1ccc(N2C(=O)CCC(C(=O)Nc3ccccn3)C2c2ccc(OC)c(OC)c2)cc1 (centres undefined) 2%
Cc1ccc(S(=O)(=O)c2nc(NCCCn3ccnc3)sc2Cl)cc1 6%
COc1ccc(N(CC(=O)NC(C)(C)C)C(=O)c2ccco2)cc1 1%
CCOC(=O)c1[nH]c2ccccc2c1N=C(C)N(CC)CC 4%
COc1cccc2c(C)c(C(=O)O)[nH]c12 14%
COCCCNC(=O)c1c(F)c(F)c(F)c(F)c1F 5%
O=C(CCn1c(=O)oc2ccccc21)Nc1ccon1 5%
COc1cc(C2C(C(=O)Nc3ccc(F)cc3)=C(C)Nc3nc(CCCO)nn32)cc(OC)c1OC (centres undefined) 9%
OCCCN1c2ccccc2Nc2nnc(-c3ccccc3)cc21 2%
C=C1c2cc(CC)ccc2NC(=O)N1c1ccc(C)cc1 4%
CCc1nnc(NC(=O)CCC(=O)O)s1 1%
COc1cc(-c2nnc(Cn3cc(C(F)(F)F)ccc3=O)o2)cc(OC)c1OC 4%
CCOP1(=O)C=C(C(C)(C)C)OC1c1ccc(F)cc1 (centres undefined) 5%
CCN(CC)C(=O)CSc1nnc(-c2ccc(S(=O)(=O)NCc3ccccc3Cl)cc2)o1 6%
CCc1c(C)n([O-])c2c([n+]1=O)CCCCC2 4%
Cc1noc(NS(=O)(=O)c2ccc(N3CC(O)=C(c4ccccc4)C3=N)cc2)c1C 4%
Cn1c(NC(=O)c2ccc3c(c2)OCO3)cc(=O)n(C)c1=O 7%
COC(=O)Cc1c(C)c2ccc(OCC(=O)NCc3ccc4c(c3)OCO4)cc2oc1=O 10%
O=C(CSc1nc2ncccc2[nH]1)Nc1ccc2c(c1)OCCO2 1%
CNC(=O)CSc1nnnn1-c1ccc(C)cc1C 2%
CCC(C(=O)Nc1ncccn1)(C(F)(F)F)C(F)(F)F 1%
COc1ccc(C2/C(=C(/O)c3ccccc3)C(=O)C(=O)N2c2ncccn2)cc1OC (centres undefined) 1%
O=C(COC(=O)c1ccccc1C(=O)c1ccccc1)c1ccco1 4%
Cc1cc(C)n(C(=O)c2ccc(S(=O)(=O)N3CCCC3)cc2)n1 4%
CC1(C)CCCC2=C1CC1C(=O)N(c3ccccc3)C(=O)C1C2 (centres undefined) 6%
Cc1ccc2cccc(O)c2[n+]1[O-] 10%
CCOc1ccccc1-n1c(SCC(=O)N2CCCC2)nnc1-c1ccoc1C 4%
O=C(CN1C(=O)C2C3C=CC(C3)C2C1=O)NCC1COc2ccccc2O1 (centres undefined) 8%
Cn1nnnc1SCc1cc(=O)[nH]c2ccccc12 6%
Cc1cc(OCCN2CCCC2)ccc1C(C)C 14%
CC1(C)CC(=O)c2sc(N)nc2C1 3%
CCOC(=O)C1CCN(C(=O)Cn2cc(C#N)c3ccccc32)CC1 5%
COc1ccc(-c2nn(-c3ccccc3)cc2C(=O)Nc2nc(CC(C)=O)ns2)cc1 4%
CCOC(=O)CCCNC(=O)CN1C(=O)NC(CCc2ccccc2)C1=O (centres undefined) 5%
Cc1ccc(CCn2c3c(c4ccccc42)CN(C)CC3)cn1 2%
CC(C)C1Cc2c(sc3c2c(=O)n(-c2ccccc2)c2nncn32)CO1 (centres undefined) 3%
CN1c2ccccc2-c2nc3ccccc3n2C1c1ccco1 (centres undefined) 6%
C=CCn1c(COc2ccccc2)nnc1SCC(=O)NCC(=O)OCC 3%
Cc1cccc(OCC(O)Cn2c(=N)n(CCN3CCOCC3)c3ccccc32)c1 (centres undefined) 6%
C/C(=C\c1ccco1)C1Nc2cccc3cccc(c23)N1 10%
Cc1cc(NC(=O)Nc2ccccc2)n(-c2ccccc2)n1 1%
COc1ccc(Br)cc1/C=N/n1c(C)nnc1C 6%
O=C(Nc1ccccc1N1CCN(C(=O)c2ccccc2)CC1)c1ccc2c(c1)OCO2 4%
C=CCNc1nc(C)nc(OC)n1 3%
CCCCC(CC)C(=O)Nc1ccc(Cl)cn1 (centres undefined) 5%
CC(=O)c1c(N2CCOCC2)nc(=S)n(-c2cc(C)ccc2C)c1C 5%
CC(C)CCn1c(CN(C)Cc2ccccc2)nc2c1c(=O)n(C)c(=O)n2C 8%
COC(=O)c1ccc(C2CC(=O)Nc3cc(OC)c(OC)cc32)cc1 (centres undefined) 9%
CCOc1ccccc1NC(=O)C1CCC(CNc2c(N3CCOCC3)c(=O)c2=O)CC1 (centres undefined) 7%
O=C(CSc1ncccn1)NCCc1ccccc1 5%
COc1ccc(OC)c(NC(=O)CN2CCN(C(=O)c3ccco3)CC2)c1 3%
Cc1cccc(C)c1NC(=O)CCCSc1nnc(-c2ccco2)n1-c1ccccc1 3%
CCOC(=O)c1c(C(C#N)C#N)cc(C)nc1C 7%
Cc1cc(C)c(C(=O)CN2C(=O)CCC2=O)cc1C 5%
Oc1c(C(c2ccco2)N2CCC3(CC2)OCCO3)sc2ncnn12 (centres undefined) 3%
CCOC(=O)c1cc2cc(-c3c(C(=O)OCC)oc4cc(O)cc(O)c4c3=O)ccc2o1 3%
O=C(NC1=NCCS1)c1ccc(Cl)s1 10%
